Consider 40 molecules from PubChem BioAssay (NCI).

Where “and” joins values, the source holds several entries; their conditions need not be identical. Identical values can stand only once. The panel holds about 83,000 compounds, 20% with a hit somewhere; the sample as a whole holds those more often.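 Note: values are percent growth. 100 is the growth of untreated cells, values between 100 and 0 indicate rising inhibition; between -100 and 0 indicates cell death.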 Calls of active or inactive are those of the source.

The test system of the assay is HL-60(TB) leukemia. Description: NCI-60 one-dose screen, 48 h (100 = growth as untreated, 0 = no growth, -100 = all killed). The conditions noted are these: 10 µM unless noted. Here is the method: Growth inhibition of the HL-60(TB) human tumor cell line is measured as a screen for anti-cancer activity. Cells are grown in 96 well plates and exposed to the test compound for 48 hours. Compounds are tested at a single concentration, which is 10^-5 M for most compounds. The reported endpoint is percent growth (GI% or GIPRCNT), where numbers from 0 - 100% represent growth inhibition, and numbers from -100% - 0 represent cell death. For example, a value of 40 represents 60% growth inhibition. A value of 0 means no net growth occurred over the course of the experiment. A value of -40 indicates 40% of cells at the beginning of the experiment died by the end of the experiment. A value of -100 means all cells are dead at the end of the experiment.
NCI-60 Human Tumor Cell Lines Screen was performed using the standard one-dose NCI protocol, which is described in more detail at https://dtp.cancer.gov/discovery_development/nci-60/default.htm.
Compounds with GIPRCNT values below 10 were considered active. Activity score was based on GIPRCNT using the following formula: […]
Score is 0 for GIPRCNT values of 100 or above, 50 for GIPRCNT values of 0, and 100 for GIPRCNT values of -100.
Regarding `CC[C@H](CC[C@@H](C)[C@H]1CC[C@H]2[C@@H]3CC[C@H]4C[C@]5(CC[C@]4(C)[C@H]3CC[C@]12C)OO[C@](C)(C(F)(F)F)O5)C(C)C`, the growth was 106% (inactive).
Turning to `O=C1c2ccccc2C(=O)N1N1CC1c1ccccc1` (stereo not given), the growth was 102% (inactive).
As to `CNC(=O)Oc1ccc(Cl)cc1SSc1cc(Cl)ccc1OC(=O)NC`, the growth is 61.3% (inactive).
With `O=C(O)C(F)F` the figure was 96% (inactive).
Take `CSc1cc(/C=C(\C)[C@@H]2C[C@@H]3O[C@]3(C)CCC[C@H](C)[C@H](O)[C@@H](C)C(=O)C(C)(C)[C@@H](O)CC(=O)O2)n(CCNC(=O)OC(C)(C)C)n1`: the growth was 8.76% (active).
For the molecule `COc1ccc(O)c2c(=O)c3c(OC)cc4c(c3oc12)[C@@H]1C=CO[C@@H]1O4`, the growth is 65.8% (inactive).
With `Cc1cc[c-]cc1.Fc1c[c-]c(-c2ccccn2)c(F)c1.[Pt+2].c1ccc([PH+](c2ccccc2)c2ccccn2)cc1` the figure was 38.2% (inactive).
`Cc1cc(N(CCCl)CCCl)ccc1/C=N\NC(=O)c1cccnc1`: the growth was 60% (inactive).
With `NC(=O)Oc1cc(OC(N)=O)cc(N(CCCl)CCCl)c1` the figure was 15.1% (inactive); with `CC[C@H](C)[C@H](NC(=O)[C@H]1CCCCN1C)C(=O)N(C)[C@H](C[C@@H](OC(C)=O)c1nc(C(=O)NC23C4C5C2C2C3C4C52C(=O)OC)cs1)C(C)C` (stereo not given in full), -32.8% (active).
With `CN1CCN(c2ccc(Cl)cc2)CC1` the figure was 48.7% (inactive); with `CCCCCCCCCCCCCCCC[N+](C)(C)Cc1ccccc1`, -28.8% (active) and -47.8% (active).
In the case of `CCCCCCCCCCCCCCCCCCn1cc[n+](C)c1`, the growth is 3.76% (active) and 2.22% (active).
On to `O=c1[nH]c(=O)n(Cl)c(=O)n1Cl`, for which the growth is 110% (inactive) and 115% (inactive).
With `CC[CH2][Sn]([Cl])([Cl])[CH2]CC.Oc1ccccc1C=NCCN=Cc1ccccc1O` the figure was 7.92% (active) and 64.9% (inactive).
Regarding `COc1cc2c(cc1OC)[C@@H]1C(=O)c3ccc4c(c3O[C@@H]1CO2)C[C@H](C(C)C)O4`, the growth is 19% (inactive).
With `CN1CCC2(CC1)C(C#N)C(=O)NC(=O)C2C#N` (stereo not given) the figure was 107% (inactive).
With `O=[N+]([O-])c1ccc(P(=O)(O)O)cc1`, the growth is 105% (inactive).
In the case of `CC[C@H](C)[C@H](NC(=O)[C@H]1CCCCN1C)C(=O)N(C)[C@H](C(=O)NC12CC(C(=O)N[C@@H](Cc3ccccc3)C[C@H](C)C(=O)OC)(C1)C2)C(C)C`, the growth is 114% (inactive).
Consider `COC(=O)C12C3C4C1C1C2C3C41NC(=O)c1csc([C@@H](C[C@H](C(C)C)N(C)C(=O)[C@@H](NC(=O)[C@H]2CCCCN2C)C2CC2)OC(C)=O)n1` (stereo not given in full), for which the growth is -37.4% (active).
With `COc1cc(-c2ccc(N)c(OC)c2)ccc1N` the figure was 118% (inactive).
Consider `C[N+]1(C)CCCC1c1cccnc1` (stereo not given), for which the growth is 117% (inactive).
With `Cc1ccc(S(=O)(=O)n2cc([C@@]3(O)C[C@H](CSC#N)OC3=O)c3ccccc32)cc1` the figure was 80.1% (inactive); with `CCCC1CCCCC12C(=O)NC(=O)NC2=O` (stereo not given), 121% (inactive) and 94.2% (inactive); with `COC(=O)C1=CCCN(C)C1`, 108% (inactive) and 122% (inactive).
As for `O=NN1CCCCC1`, the figure is 110% (inactive).
In the case of `CC1(C)C=Cc2c(ccc3c2[N+]([O-])=C2C3=C[C@@]34NC(=O)[C@]5(CCCN5C3=O)C[C@@H]4C2(C)C)O1`, the growth is 33.6% (inactive).
With `CN(C)C(=S)SSC(=S)N(C)C` the figure was 113% (inactive); with `CC1=C([Te]c2ccccc2)C(=O)c2ccccc2C1=O`, 12.7% (inactive); with `CO[C@@H]([CH2][Hg][O]C(=O)c1ccccc1)[C@@H]([CH2][Hg][O]C(=O)c1ccccc1)OC`, 64.9% (inactive).
As for `N#CC(C#N)=Cc1cccc(F)c1`, the figure is 97.2% (inactive).
With `CCCC(C)SP(=S)(SC(C)CCC)SC(C)CCC` (stereo not given), the growth was 106% (inactive).
As for `O=C(O)C1C(C(=O)O)C2(Cl)C(Cl)=C(Cl)C1(Cl)C2(Cl)Cl` (stereo not given), the figure is 95.1% (inactive).
Take `Oc1ccc(O)c(Cl)c1`: the growth is 12.3% (inactive) and 94.8% (inactive).
`NC(=O)c1c(Br)c(Br)c(Br)c(Br)c1C(=O)O` (tested in a mixture with another compound): the growth is 85% (inactive) and 68.2% (inactive).
For the molecule `COC12CC3(C)C(C4=CC(=O)OC4)CCC3(O)C3CCC4=CC(=O)CCC4(CO1)C32` (stereo not given), the growth is 123% (inactive).
As for `COCC1OC2OC3C(COC)OC(OC4C(COC)OC(OC5C(COC)OC(OC6C(COC)OC(OC7C(COC)OC(OC8C(COC)OC(OC1C(O)C2O)C(O)C8O)C(O)C7O)C(O)C6O)C(O)C5O)C(O)C4O)C(O)C3O` (stereo not given) (tested in a mixture with another compound), the figure is 132% (inactive); as for `Cc1cc2c(cc1-c1ccnc(/C=C/C(=O)O)c1)C(C)(C)CCC2(C)C`, 59.2% (inactive); as for `Cc1ccc(P(=O)(O)O)cc1`, 107% (inactive).
For the molecule `COc1ccc2c(c1)c(-c1nc(-c3c[nH]c4ncccc34)cs1)cn2CCCCN1CCOCC1`, the growth is 7.66% (active).
